Test results as given in PubChem BioAssay AID1347056 (Sanford-Burnham Center for Chemical Genomics, 2019).
“And” between values parts separate entries of the source, which are not always exact repeats. Equal entries are not always repeated. About 3,600 (1%) of roughly 360,000 compounds were called active. The entries come from a sample that favours actives as a whole. Unmarked numbers belong to inactive results.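 Rule for the calls: active = compounds whose plate-normalised and pattern-corrected inhibition of the luciferase reporter signal at the single screening dose is 50% or more; inactive = the rest.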

test: inhibitors of TROY-driven NF-kB signaling, primary screen, Q293 LMP1-TROYcd cells, NF-kB luciferase, uHTS (AID 1347056); settings: Q293 LMP1-TROYcd NF-kB luciferase reporter, 4 h; at 10 µM; active compounds read high

| SMILES | inhibition |
| --- | --- |
| COc1ccc(C(=O)NC(C)CCc2ccccc2)c(OC)c1 (stereo not drawn) | -16.4% |
| O=C(Nc1ccc(Br)c2cccnc12)c1ccc(Cn2cc([N+](=O)[O-])cn2)o1 | -32.5% |
| Cc1cccc(NS(=O)(=O)c2ccc(-c3cnc(C4CC4)o3)cc2)c1 | 50.5% (active) |
| Cc1ccsc1C(=O)OCC(=O)Nc1cccc(F)c1 | -57.4% |
| COc1ccc(-c2nn(-c3ccccc3)cc2/C=C2/SC(=S)N(CCCC(=O)O)C2=O)c(C)c1 | 58% (active) |
| CC1CC(C)CN(CCOc2cccc3ccccc23)C1 (stereo not drawn) | 6.96% |
| CCN1CCN(CCNC(=O)c2ccc3c(c2)NC(=O)/C(=C\c2cccc(Cl)c2)S3)CC1 | 2.74% |
| Cc1noc(C)c1C(=O)NC(C)c1ccc2c(c1)OCO2 (stereo not drawn) | 1.6% |
| CSCCNCc1cn(-c2ccc(F)cc2F)nc1-c1ccccc1C | 1.03% |
| Cc1ccc(C2=NN(C(=O)CSc3nc(N)cc(N)n3)C(c3ccco3)C2)cc1 (stereo not drawn) | -20.4% |
| O=c1cc(O)c(-c2cccc(C(F)(F)F)c2)c(Cl)[nH]1 | -14.8% |
| CC1(Cc2ccccc2C#N)C(=O)Nc2ccc(-c3ccc4[nH]ccc4c3)cc21 (stereo not drawn) | 24.8% |
| Cc1nnc(OCC(=O)NCCC2=CCCCC2)c2ccccc12 | -8.28% |
| CCN1CCN(CCNC(=O)c2ccc(/C=C3/Sc4ccccc4N(Cc4cccc(C)c4)C3=O)cc2)CC1 | 50.6% (active) |
| CN(C)C(=O)c1ccc2c(c1)C1C3CCC(C3)C1C(c1ccccc1)N2 (stereo not drawn) | -1.11% |
| O=C(NC1=CC(=O)c2ccccc2C1=O)c1ccccc1 | 63.7% (active) |
| CCC1=[N+]([O-])C(C)(/C(C)=N\O)N(O)C1(C)C (stereo not drawn) | -4.1% |
| CC(=O)c1c(C)[nH]c(C(=O)OCC(=O)Nc2c(C)cccc2C)c1C | 14.6% |
| CN1CCN(S(=O)(=O)c2cccc(C(=O)Nc3cccc(S(N)(=O)=O)c3)c2)CC1 | 14.3% |
| Cc1ccc(S(=O)(=O)N(CC(=O)Nc2cccc([N+](=O)[O-])c2)Cc2ccc(Cl)cc2)cc1 | 44.3% |
| COc1cccc2cc(C(N)=O)/c(=N\NC(=O)c3ccccc3)oc12 | 73.1% (active) |
| CC(OC(=O)CNC(=O)c1ccc(Cl)c([N+](=O)[O-])c1)C(=O)NCc1ccco1 (stereo not drawn) | -1.1% |

| SMILES | inhibition |
| --- | --- |
| CCCc1ccc(-c2c(C)sc(NC(=O)c3ccnn3C)c2C#N)cc1 | 61.4% (active) |
| N#CC1=C(N)Oc2cc(N)ccc2C1c1ccccc1 (stereo not drawn) | 13.9% |
| CCOC(=O)C1(C)CCCN(C(=O)c2ccc(F)c(Cl)c2)C1 (stereo not drawn) | 2.88% |
| Cc1nc2sccn2c(=O)c1S(=O)(=O)NCCc1ccccc1 | -4.17% |
| CCC1Oc2ccccc2N(CC(=O)NCCCN2CCN(CC)CC2)C1=O (stereo not drawn) | 1.63% |
| COc1ccc([N+](=O)[O-])cc1NC(=O)c1ccc(N(Cc2ccccc2C)S(C)(=O)=O)cc1 | 13.5% |
| O=C(Cc1ccccc1)N1CCN(S(=O)(=O)c2ccc([N+](=O)[O-])cc2)CC1 | -0.47% |
| O=C1N[C@H](Cc2c[nH]c3ccccc23)COC(=O)[C@H](Cc2ccc(F)cc2)C/C=C\C[C@H]1CC(=O)N(CCO)Cc1ccccc1 | 19% |
| CCc1ccc(NC(=O)C(C)OC(=O)/C=C/c2cccc([N+](=O)[O-])c2)cc1 (stereo not drawn) | 7.86% |
| O=C(NCc1nnc(SCC(=O)N2CCC(Cc3ccccc3)CC2)o1)c1ccco1 | 3.48% |
| Cc1ccc(C2=NN(C(=O)COc3ncnc4ccccc34)C(c3ccco3)C2)cc1 (stereo not drawn) | 3.07% |
| C#C[C@]1(O)CC[C@H]2[C@@H]3CCC4=CC(=O)CC[C@@H]4[C@H]3CC[C@@]21CC | -7.9% and -4.22% |
| Clc1ccccc1Nc1nc(NCc2cccs2)nc2ccsc12 | 6.87% |
| O=C(NCCOc1ccccc1F)Nc1ccc(Br)cc1 | -33.8% |
| OCCCNc1nccc(-c2cc(Nc3cccc(Cl)c3)ncn2)n1 | 54.1% (active) |
| CN(C)C(=S)Nc1ccc(Br)cc1Cl | 2.66% |
| Cc1cccc(CC(=O)N2CCN=C2SCc2ccc([N+](=O)[O-])cc2)c1 | -7.77% |
| CCCCNC(=O)C[C@@H]1C[C@@]2(C(=O)OCC)CCC=C2N(Cc2ccco2)C1=O | 1.34% |
| Cc1cc(C)c2c(=O)[nH]c(SCC(=O)Nc3ccc(Br)cc3)nc2n1 | 10.6% |
| COc1ccc(Cc2nnc(SCC(=O)Nc3ccc(C)c(C)c3)o2)cc1OC | 8.78% |
| COc1ccc(NC(=S)SC)cc1OC | 55.6% (active) |
| O=C(Cc1ccccc1F)NC1CCSc2ccccc21 (stereo not drawn) | 6.21% |

| SMILES | inhibition |
| --- | --- |
| Cc1cccc(NC(=O)c2nc(S(=O)(=O)Cc3ccccc3)ncc2Cl)c1 | 77.9% (active) |
| O=C(Nc1ccc2c(c1)OCCO2)C1CCCC1 | 81.7% (active) |
| Cc1ccc(OCCCC(=O)Nc2ccc(N3CCOCC3)cc2)cc1 | 6.99% |
| O=S(=O)(c1ccc(Br)cc1)N1CCC(c2nc3ccccc3[nH]2)CC1 | 2% |
| Cc1cccc(-n2c(=O)c3c(C)c(C)sc3n(CC(N)=O)c2=O)c1 | 2.94% |
| CC(C)n1cnc2c(Nc3cccc(Cl)c3)nc(N(CCO)CCCO)nc21 | 50.8% (active) |
| CC(=O)c1cccc(NC(=S)N2CCN(S(C)(=O)=O)CC2)c1 | -9.61% |
| CCCCCCCNc1nc(Cl)nc(NCCO)n1 | 4.41% |
| CCCCC(=O)Nc1c2c(nn1-c1ccc([N+](=O)[O-])cc1)CS(=O)(=O)C2 | -5.93% |
| O=C1c2ccccc2C(Nc2ccc3c(c2)OCCO3)N1Cc1ccco1 (stereo not drawn) | 62% (active) |
| CCNS(=O)(=O)c1ccc(CCC(=O)N2CCN(c3cc(Cl)ccc3C)CC2)cc1 | 26.1% |
| CCN1C(=O)[C@@H]2[C@@H]3CN(S(=O)(=O)c4ccccc4C)[C@@H](c4ccc(Cl)cc4)[C@@H]3C(=O)C[C@@H]2C1=O | 14.4% |
| c1ccc(COc2nsnc2N2CCOCC2)cc1 | 11% |
| CCOC(=O)C1(S(=O)(=O)c2ccc(Cl)cc2)CCN(Cc2ccccc2)CC1 | -14.2% |
| CC(C)CCC(C)NC(=O)c1ccc2nccnc2c1 (stereo not drawn) | -39.8% |
| O=C(NCC(=O)N1CCN(c2ccccc2O)CC1)c1ccc2ccccc2c1 | 71.8% (active) |
| OCc1nc(CO)n(Cc2ccccc2)n1 | 11.6% |
| CN(Cc1ccc(F)cc1)C(=O)CN1C(=O)c2ccccc2S1(=O)=O | -51.1% |
| Oc1cccc2ccc(/C=C/c3ccc(Br)s3)nc12 | 45.8% |
| CN(CC(=O)NCc1ccncc1)S(=O)(=O)c1ccc(Br)cc1 | 0.22% |
| O=C(NCCN1CCOCC1)/C(=C/c1ccc(F)cc1)NC(=O)c1ccccc1 | -11.7% |
| CCCNC(=O)c1cc(C2CCCCN2S(=O)(=O)c2ccc(C#N)cc2)on1 (stereo not drawn) | -10.6% |

| SMILES | inhibition |
| --- | --- |
| O=C(CNC(=O)C(c1ccccc1)c1ccccc1)N/N=C\c1ccc2c(c1)OCO2 | -30.7% |
| N#CC(C(=O)c1ccc(S(=O)(=O)N2CCCCCC2)cc1)c1nc2ccccc2[nH]1 (stereo not drawn) | 51.6% (active) |
| CC1(C(=O)O)CCCN(C(=O)/C=C/c2ccccc2)C1 (stereo not drawn) | -7.33% |
| CCOC(=O)c1cnc(SCc2nc(N)nc(Nc3ccc(OC)cc3)n2)nc1N | -4.61% |
| COc1ccc(CNC(=O)CCC(=O)Nc2nnc(C(C)C)s2)cc1 | -5.09% |
| CCOC12CC(C)(C)CC(C)(CC3=C1C(=O)CC(C)(C)C3)C2 (stereo not drawn) | 8.44% |
| O=C(Nc1ccc(Cl)c(C(F)(F)F)c1)C1Cc2c(-c3ccccc3Oc3ccccc3)ccnc2O1 (stereo not drawn) | 16.3% |
| O=C(O)c1cc(S(=O)(=O)N2CCCCCC2)c(Cl)cc1Cl | 0.33% |
| Cc1nc(Nc2ccc3c(c2)OCCO3)c2nnn(Cc3ccccc3Cl)c2n1 | 82.3% (active) |
| O=C(Nc1cccnc1)c1ccc(Cl)cc1[N+](=O)[O-] | -20.1% |
| COc1ccc(S(=O)(=O)N(C)C[C@H]2Oc3ccc(NS(=O)(=O)c4cccs4)cc3CC(=O)N([C@H](C)CO)C[C@H]2C)cc1 | -24.6% |
| O=C(c1cc(COc2c(F)cccc2F)on1)N1CCSCC1 | -17% |
| Cc1ccc(CCN2CC(C(=O)O)CC2=O)cc1 (stereo not drawn) | -21.4% |
| CCNC(=S)N(CCN(CC)CC)Cc1cc2cc3c(cc2[nH]c1=O)OCO3 | 7.05% |
| Cc1cc(N)n(-c2ccc(S(=O)(=O)N3CCCC3)cc2[N+](=O)[O-])n1 | 1.51% |
| Cc1c(C)n(Cc2ccc(Cl)cc2)c2ccc(C(=O)NCCCN3CCOCC3)cc12 | -9.92% |
| CC1CCN(C(=O)c2ccc3c(=O)n4c(nc3c2)CCCCC4)CC1 | 5.45% |
| CCNc1nc(NC(C)C)nc(N2CC(=O)N(CC(=O)OCC)C2=N)n1 | 19.4% |
| CN(Cc1cn(Cc2ccc(C(F)(F)F)cc2)nn1)C1CN(Cc2cn(Cc3ccc(C(F)(F)F)cc3)nn2)S(=O)(=O)C1 (stereo not drawn) | 14.4% |
| CN(C)C(=O)c1cccc(-c2cnc3sc(NCc4ccc5c(c4)OCO5)nn23)c1 | 51.8% (active) |
| CCOc1ccc(/C=C(/NC(=O)c2ccccc2)C(=O)NCCC(=O)O)cc1 | 4.42% |
| OCCNc1nc(Nc2ccc(Cl)c(Cl)c2)nc2ccccc12 | 68.4% (active) |
